# ChEMBL document CHEMBL2218924, “A broad activity screen in support of a chemogenomic map for kinase signalling research and drug discovery” (Biochem J, 2013)
# Columns and labels:
# [1] = molecular target: T1, Ephrin type-A receptor 3 (Homo sapiens) (UniProt P29320); settings: at 10 µM
# T1 sequence (whole entry): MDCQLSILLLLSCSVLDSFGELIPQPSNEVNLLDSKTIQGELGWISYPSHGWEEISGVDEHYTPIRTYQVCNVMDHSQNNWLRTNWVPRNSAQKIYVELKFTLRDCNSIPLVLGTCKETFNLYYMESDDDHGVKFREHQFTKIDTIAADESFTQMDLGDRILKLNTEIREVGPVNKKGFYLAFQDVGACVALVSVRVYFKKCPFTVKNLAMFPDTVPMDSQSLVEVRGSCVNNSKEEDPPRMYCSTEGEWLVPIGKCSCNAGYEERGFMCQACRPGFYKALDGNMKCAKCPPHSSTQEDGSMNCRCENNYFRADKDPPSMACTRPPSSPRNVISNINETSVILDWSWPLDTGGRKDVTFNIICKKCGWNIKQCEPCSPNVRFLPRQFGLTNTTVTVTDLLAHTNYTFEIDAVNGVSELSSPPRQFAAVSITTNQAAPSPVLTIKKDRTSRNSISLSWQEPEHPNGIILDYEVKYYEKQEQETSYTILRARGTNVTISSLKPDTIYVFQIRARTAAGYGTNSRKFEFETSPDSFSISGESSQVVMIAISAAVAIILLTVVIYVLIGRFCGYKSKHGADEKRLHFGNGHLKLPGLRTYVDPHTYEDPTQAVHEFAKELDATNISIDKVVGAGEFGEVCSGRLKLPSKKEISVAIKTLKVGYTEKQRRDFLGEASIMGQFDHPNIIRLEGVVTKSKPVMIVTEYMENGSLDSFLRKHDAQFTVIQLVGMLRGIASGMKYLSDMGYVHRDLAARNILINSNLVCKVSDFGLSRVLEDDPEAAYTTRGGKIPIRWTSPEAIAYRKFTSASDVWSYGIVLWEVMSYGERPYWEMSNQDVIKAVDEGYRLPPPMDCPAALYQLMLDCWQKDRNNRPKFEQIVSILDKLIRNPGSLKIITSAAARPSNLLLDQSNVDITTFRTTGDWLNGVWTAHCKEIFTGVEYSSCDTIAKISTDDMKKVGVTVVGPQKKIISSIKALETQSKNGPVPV
# [2] = molecular target: Ephrin type-A receptor 7 (Homo sapiens) (UniProt Q15375); settings: at 1 µM
# Ephrin type-A receptor 7 (Homo sapiens), sequence (Q15375 28-998 limits assumed): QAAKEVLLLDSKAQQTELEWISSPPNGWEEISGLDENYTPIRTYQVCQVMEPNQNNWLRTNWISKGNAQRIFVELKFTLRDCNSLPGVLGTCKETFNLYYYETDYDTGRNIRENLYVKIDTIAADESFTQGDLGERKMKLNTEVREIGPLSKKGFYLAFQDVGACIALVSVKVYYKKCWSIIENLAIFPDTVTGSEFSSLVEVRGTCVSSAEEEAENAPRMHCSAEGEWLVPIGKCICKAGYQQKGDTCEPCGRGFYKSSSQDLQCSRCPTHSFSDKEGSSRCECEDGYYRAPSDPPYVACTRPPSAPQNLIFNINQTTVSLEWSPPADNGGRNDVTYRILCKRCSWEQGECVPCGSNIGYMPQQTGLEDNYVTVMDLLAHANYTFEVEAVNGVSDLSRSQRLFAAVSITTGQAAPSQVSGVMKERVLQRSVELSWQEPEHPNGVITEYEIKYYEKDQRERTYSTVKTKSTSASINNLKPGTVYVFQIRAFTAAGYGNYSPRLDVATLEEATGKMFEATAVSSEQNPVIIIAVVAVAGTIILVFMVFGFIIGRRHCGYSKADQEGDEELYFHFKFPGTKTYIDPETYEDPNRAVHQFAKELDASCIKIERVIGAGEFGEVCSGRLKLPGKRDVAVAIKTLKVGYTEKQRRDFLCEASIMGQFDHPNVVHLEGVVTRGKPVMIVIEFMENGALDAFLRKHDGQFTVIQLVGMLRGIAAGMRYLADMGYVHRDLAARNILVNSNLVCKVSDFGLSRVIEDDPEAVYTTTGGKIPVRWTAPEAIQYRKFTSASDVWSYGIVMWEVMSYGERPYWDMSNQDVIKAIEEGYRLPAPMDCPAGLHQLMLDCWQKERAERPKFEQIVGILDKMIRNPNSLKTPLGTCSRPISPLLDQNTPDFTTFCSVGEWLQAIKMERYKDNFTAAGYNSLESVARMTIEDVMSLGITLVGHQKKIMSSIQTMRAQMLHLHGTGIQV
# [3] = molecular target: Ephrin type-A receptor 7 (Homo sapiens) (UniProt Q15375); settings: at 10 µM
# [4] = molecular target: T2, Ephrin type-A receptor 8 (Homo sapiens) (UniProt P29322); settings: at 1 µM
# T2 sequence (whole entry): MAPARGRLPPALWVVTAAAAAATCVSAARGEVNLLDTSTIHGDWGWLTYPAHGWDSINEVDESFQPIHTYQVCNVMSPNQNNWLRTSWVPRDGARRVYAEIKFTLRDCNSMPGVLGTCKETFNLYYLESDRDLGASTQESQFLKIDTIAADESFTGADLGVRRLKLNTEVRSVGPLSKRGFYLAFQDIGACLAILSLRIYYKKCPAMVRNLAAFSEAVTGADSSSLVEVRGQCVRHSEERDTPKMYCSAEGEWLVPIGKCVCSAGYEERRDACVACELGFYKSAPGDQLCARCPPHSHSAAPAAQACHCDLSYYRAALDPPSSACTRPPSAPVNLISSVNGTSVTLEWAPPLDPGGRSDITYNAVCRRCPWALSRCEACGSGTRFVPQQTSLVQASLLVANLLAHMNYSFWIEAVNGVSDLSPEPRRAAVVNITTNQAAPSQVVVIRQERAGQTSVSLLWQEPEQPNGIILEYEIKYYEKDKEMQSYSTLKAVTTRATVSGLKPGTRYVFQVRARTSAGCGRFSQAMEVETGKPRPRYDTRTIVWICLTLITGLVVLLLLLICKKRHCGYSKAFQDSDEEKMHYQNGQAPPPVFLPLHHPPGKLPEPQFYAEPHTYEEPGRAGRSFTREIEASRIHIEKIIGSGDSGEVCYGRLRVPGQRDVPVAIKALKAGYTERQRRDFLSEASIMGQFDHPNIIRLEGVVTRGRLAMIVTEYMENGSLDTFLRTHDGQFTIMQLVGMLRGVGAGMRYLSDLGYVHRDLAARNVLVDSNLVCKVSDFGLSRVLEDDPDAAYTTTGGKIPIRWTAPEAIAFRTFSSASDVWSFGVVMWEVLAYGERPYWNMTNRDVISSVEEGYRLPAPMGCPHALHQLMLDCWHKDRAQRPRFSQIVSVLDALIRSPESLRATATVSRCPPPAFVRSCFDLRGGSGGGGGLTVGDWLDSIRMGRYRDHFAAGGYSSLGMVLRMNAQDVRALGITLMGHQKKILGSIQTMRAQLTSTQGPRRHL
# [5] = molecular target: T2, Ephrin type-A receptor 8 (Homo sapiens); settings: at 10 µM
# [6] = molecular target: T3, Ephrin type-B receptor 1 (Homo sapiens) (UniProt P54762); settings: at 1 µM
# T3 sequence (whole entry): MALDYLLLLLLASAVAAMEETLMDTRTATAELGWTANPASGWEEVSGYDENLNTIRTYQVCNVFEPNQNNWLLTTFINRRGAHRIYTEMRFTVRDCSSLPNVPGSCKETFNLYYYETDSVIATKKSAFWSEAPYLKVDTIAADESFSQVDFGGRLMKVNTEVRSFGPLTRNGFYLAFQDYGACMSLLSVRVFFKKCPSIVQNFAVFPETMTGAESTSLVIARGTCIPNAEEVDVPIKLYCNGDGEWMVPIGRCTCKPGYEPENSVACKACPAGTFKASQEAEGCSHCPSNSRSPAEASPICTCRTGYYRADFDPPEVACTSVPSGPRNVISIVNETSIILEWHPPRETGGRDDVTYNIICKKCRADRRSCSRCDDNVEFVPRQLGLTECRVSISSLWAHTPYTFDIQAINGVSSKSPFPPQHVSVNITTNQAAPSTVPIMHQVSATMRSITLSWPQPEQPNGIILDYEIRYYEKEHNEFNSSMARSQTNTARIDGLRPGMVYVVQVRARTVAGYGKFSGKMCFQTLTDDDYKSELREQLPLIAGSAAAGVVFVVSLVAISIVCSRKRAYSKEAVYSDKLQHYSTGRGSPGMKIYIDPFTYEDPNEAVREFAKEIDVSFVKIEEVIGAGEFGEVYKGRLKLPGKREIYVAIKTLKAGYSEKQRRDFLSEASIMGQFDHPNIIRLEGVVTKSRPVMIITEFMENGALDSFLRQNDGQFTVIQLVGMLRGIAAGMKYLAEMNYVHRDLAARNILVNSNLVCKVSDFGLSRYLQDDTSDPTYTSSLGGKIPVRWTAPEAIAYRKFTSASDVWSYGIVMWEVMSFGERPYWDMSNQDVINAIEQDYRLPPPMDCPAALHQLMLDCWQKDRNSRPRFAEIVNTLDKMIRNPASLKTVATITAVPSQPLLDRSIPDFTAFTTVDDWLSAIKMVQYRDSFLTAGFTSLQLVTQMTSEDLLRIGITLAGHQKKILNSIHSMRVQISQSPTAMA
# [7] = molecular target: T3, Ephrin type-B receptor 1 (Homo sapiens); settings: at 10 µM
# [8] = molecular target: T4, Ephrin type-B receptor 3 (Homo sapiens) (UniProt P54753); settings: at 1 µM
# T4 sequence (whole entry): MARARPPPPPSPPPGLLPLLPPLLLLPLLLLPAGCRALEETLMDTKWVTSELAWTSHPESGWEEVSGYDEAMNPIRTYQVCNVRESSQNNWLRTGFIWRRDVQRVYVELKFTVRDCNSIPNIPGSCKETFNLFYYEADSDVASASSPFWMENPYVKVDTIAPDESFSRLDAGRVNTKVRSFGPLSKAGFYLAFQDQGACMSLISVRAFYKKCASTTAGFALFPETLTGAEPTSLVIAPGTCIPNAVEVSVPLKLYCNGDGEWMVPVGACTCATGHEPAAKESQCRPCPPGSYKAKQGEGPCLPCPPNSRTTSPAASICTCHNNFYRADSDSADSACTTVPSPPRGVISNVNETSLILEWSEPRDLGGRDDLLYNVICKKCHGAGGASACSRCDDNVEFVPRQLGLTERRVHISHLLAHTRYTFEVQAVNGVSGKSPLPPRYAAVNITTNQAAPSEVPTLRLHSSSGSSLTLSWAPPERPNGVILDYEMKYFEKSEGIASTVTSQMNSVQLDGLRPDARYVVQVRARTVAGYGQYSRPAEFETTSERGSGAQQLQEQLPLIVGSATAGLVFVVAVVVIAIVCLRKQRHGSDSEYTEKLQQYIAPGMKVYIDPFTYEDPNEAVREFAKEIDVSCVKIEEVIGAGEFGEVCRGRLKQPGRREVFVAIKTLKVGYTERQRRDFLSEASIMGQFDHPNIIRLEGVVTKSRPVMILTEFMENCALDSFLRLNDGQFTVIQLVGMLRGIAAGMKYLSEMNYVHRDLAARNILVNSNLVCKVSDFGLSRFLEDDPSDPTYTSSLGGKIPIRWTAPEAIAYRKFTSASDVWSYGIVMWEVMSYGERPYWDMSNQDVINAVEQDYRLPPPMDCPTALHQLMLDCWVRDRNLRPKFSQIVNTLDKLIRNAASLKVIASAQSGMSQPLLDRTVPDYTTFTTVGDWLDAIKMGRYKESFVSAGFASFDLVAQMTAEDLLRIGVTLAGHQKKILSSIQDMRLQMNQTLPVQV
# [9] = molecular target: T4, Ephrin type-B receptor 3 (Homo sapiens); settings: at 10 µM
# [10] = molecular target: T5, Ephrin type-B receptor 4 (Homo sapiens) (UniProt P54760); settings: at 1 µM
# T5 sequence (whole entry): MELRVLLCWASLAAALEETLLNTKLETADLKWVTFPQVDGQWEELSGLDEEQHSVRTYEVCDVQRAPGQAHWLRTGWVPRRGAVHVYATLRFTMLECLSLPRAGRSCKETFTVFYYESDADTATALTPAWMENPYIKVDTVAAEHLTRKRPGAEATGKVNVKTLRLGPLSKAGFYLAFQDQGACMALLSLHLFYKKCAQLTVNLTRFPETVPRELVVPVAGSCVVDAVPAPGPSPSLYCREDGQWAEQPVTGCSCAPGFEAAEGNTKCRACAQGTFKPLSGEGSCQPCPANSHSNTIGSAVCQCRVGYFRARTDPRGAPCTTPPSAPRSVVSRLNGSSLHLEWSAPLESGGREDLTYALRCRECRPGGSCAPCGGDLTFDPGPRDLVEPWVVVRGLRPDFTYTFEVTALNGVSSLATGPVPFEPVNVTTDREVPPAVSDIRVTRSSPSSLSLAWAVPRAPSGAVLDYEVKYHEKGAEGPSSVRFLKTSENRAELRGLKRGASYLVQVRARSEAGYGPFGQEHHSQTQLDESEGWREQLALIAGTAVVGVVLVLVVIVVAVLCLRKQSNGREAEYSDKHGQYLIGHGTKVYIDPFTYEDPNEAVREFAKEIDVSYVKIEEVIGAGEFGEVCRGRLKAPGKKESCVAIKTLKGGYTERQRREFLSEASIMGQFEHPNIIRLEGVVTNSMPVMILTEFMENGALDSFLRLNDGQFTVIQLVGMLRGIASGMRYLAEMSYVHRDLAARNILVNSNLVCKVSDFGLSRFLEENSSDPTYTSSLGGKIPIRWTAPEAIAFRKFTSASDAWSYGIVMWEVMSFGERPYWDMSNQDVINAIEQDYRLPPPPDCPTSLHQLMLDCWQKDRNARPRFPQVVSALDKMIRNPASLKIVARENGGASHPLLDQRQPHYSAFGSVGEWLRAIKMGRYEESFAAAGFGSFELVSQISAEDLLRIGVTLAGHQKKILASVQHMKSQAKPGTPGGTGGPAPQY
# [11] = molecular target: T5, Ephrin type-B receptor 4 (Homo sapiens); settings: at 10 µM
# [12] = molecular target: Focal adhesion kinase 1 (Homo sapiens) (UniProt Q05397); settings: at 1 µM
# Focal adhesion kinase 1 (Homo sapiens), sequence (Q05397 2-1052 limits assumed): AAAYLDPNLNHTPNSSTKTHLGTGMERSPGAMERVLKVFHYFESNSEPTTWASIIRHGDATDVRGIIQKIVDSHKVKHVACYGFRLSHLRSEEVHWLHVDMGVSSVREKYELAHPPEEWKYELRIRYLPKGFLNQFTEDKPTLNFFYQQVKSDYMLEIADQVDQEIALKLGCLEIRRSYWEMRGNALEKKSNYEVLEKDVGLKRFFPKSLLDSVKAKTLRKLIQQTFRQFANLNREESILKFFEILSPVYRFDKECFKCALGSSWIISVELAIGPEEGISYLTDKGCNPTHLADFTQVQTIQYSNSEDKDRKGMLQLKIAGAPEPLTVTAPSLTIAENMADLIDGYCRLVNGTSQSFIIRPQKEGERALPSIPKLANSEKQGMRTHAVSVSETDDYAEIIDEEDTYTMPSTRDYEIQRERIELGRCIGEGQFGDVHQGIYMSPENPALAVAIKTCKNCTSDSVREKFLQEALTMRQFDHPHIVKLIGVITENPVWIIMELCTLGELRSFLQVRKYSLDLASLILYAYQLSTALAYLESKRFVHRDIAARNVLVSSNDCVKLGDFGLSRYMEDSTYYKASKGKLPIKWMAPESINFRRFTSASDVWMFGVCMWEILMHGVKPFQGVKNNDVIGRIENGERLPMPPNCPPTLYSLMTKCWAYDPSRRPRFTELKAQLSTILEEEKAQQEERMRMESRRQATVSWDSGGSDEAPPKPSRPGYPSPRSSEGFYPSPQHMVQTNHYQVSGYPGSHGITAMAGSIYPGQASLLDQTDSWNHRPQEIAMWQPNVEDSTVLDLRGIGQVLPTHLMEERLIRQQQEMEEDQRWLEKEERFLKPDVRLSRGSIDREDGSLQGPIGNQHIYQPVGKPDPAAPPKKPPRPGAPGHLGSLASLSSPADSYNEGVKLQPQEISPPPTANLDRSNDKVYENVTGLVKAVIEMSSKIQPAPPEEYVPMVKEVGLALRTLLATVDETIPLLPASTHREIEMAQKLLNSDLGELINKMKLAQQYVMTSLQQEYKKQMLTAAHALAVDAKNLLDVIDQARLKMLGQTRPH
structure (smiles),measurement,setting,value
CCN(CC)CCNC(=O)c1c(C)[nH]c(/C=C2\C(=O)Nc3ccc(Cl)cc32)c1C,residual activity,[1],47%
same,residual activity,[2],79%
same,residual activity,[3],24%
same,residual activity,[4],100%
same,residual activity,[5],55%
same,residual activity,[6],64%
same,residual activity,[7],24%
same,residual activity,[8],129% (inactive)
same,residual activity,[9],130%
same,residual activity,[10],100%
same,residual activity,[11],35%
same,residual activity,[12],15%
